{"source": "PubChem BioAssay AID1159580", "about": "(chemical genetic matrix, 2015)", "assay": "chemical genetic growth profiling, strain panel (AID 1159580);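 also: tested at 20 µM; growth read once vehicle control cultures reached saturation at 30 °C; 1 = growth at the plate median or of vehicle wells; lower values mean less growth of the strain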", "settings": "S. cerevisiae deletion strains, growth OD", "note": "Screen size: about 5,500 compounds; about 2,000 (36%) were called active. About 18% were inconclusive and are not listed. The list shows a part of the results. Values without a mark were called inactive. Rule as the data show it: active = normalized growth mostly below about 0.91 (no sharp cut-off); inconclusive = no clear call, values can overlap the other calls; inactive = mostly above about 0.92.", "data": [{"molecule": "Cc1cc(Br)c(NC(=O)C(Cl)(Cl)Cl)c(Br)c1", "values": [{"measurement": "normalized growth", "setting": "locus YAL013W, strain DEP1, hits give low values", "value": "0.917 (active)"}, {"measurement": "normalized growth", "setting": "locus YBR229C, strain ROT2, hits give low values", "value": "0.911 (active)"}, {"measurement": "normalized growth", "setting": "locus YDL101C, strain DUN1, hits give low values", "value": 0.936}, {"measurement": "normalized growth", "setting": "locus YDR150W, strain NUM1, hits give low values", "value": 0.909}, {"measurement": "normalized growth", "setting": "locus YEL061C, strain CIN8, hits give low values", "value": 0.93}, {"measurement": "normalized growth", "setting": "locus YGR078C, strain PAC10, hits give low values", "value": "0.905 (active)"}, {"measurement": "normalized growth", "setting": "locus YHR030C, strain SLT2, hits give low values", "value": "0.592 (active)"}, {"measurement": "normalized growth", "setting": "locus YHR087W, strain rtc3, hits give low values", "value": "0.899 (active)"}, {"measurement": "normalized growth", "setting": "locus YJR043C, strain POL32, hits give low values", "value": 0.927}, {"measurement": "normalized growth", "setting": "locus YJR075W, strain HOC1, hits give low values", "value": 0.923}, {"measurement": "normalized growth", "setting": "locus YKL190W, strain CNB1, hits give low values", "value": 0.958}, {"measurement": "normalized growth", "setting": "locus YLR039C, strain RIC1, hits give low values", "value": "0.538 (active)"}, {"measurement": "normalized growth", "setting": "locus YLR058C, strain SHM2 (second series), hits give low values", "value": "0.907 (active)"}, {"measurement": "normalized growth", "setting": "locus YLR085C, strain ARP6, hits give low values", "value": "0.73 (active)"}, {"measurement": "normalized growth", "setting": "locus YLR262C, strain YPT6, hits give low values", "value": "0.579 (active)"}, {"measurement": "normalized growth", "setting": "locus YML094W, strain GIM5, hits give low values", "value": 0.944}, {"measurement": "normalized growth", "setting": "locus YMR219W, strain ESC1, hits give low values", "value": "0.933 (active)"}, {"measurement": "normalized growth", "setting": "locus YMR263W, strain SAP30, hits give low values", "value": 0.96}, {"measurement": "normalized growth", "setting": "locus YMR307W, strain GAS1, hits give low values", "value": "0.648 (active)"}, {"measurement": "normalized growth", "setting": "locus YNL153C, strain GIM3, hits give low values", "value": 0.947}, {"measurement": "normalized growth", "setting": "locus YNL298W, strain CLA4 (second series), hits give low values", "value": 0.875}, {"measurement": "normalized growth", "setting": "locus YNL322C, strain KRE1, hits give low values", "value": "0.94 (active)"}, {"measurement": "normalized growth", "setting": "locus YNR030W, strain Alg12, hits give low values", "value": 0.938}, {"measurement": "normalized growth", "setting": "locus YOL006C, strain TOP1, hits give low values", "value": "0.615 (active)"}, {"measurement": "normalized growth", "setting": "locus YPL055C, strain LGE1, hits give low values", "value": 0.919}, {"measurement": "normalized growth", "setting": "locus YPL241C, strain CIN2, hits give low values", "value": 0.939}, {"measurement": "normalized growth", "setting": "locus YPR135W, strain CTF4, hits give low values", "value": 0.736}]}]}
